High-throughput results (PubChem BioAssay)
Only a selection was taken, and hits are over-represented in it overall.
GIRK2 act: GIRK2 channel activators by thallium flux; HEK293 GIRK2/NPY4 cells, thallium flux fluorescence; activation (% efficacy), % for hits at 75 µM; P48051; 34,000 tested, under 10 active;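 active = primary screen hit, no activity in plain HEK293 cells, and in GIRK2-only cells above 5% efficacy rising with concentration; inactive = the rest, including fluorescent compounds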;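 note: efficacy is normalized control-subtracted fluorescence 15 s after thallium addition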
GluA2 TARP mod: modulates AMPAR-stargazin complexes | calls only at 30 µM | hit rate 3.5% among 40,000 | HEK293 GluA2+stargazin, membrane potential dye (FDSS), glutamate EC50; hits were called plate by plate, in both directions;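 active = any of four per-well response measures lying three or more SD from its plate-wide compound average, in either direction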
* hit, by the source's call.

`CS(=O)(=O)c1ccc(C(=O)Nc2nnc(-c3cccnc3)o2)cc1` gave GIRK2 act inactive and GluA2 TARP mod active.
COc1ccc(C(=O)/C=C/c2cc(OC)c(OC)c(OC)c2)c(O)c1 was read as GluA2 TARP mod inactive.
For CCn1nc(C)cc1C(=O)Nc1cccc(Cl)c1Cl the results were GIRK2 act inactive and GluA2 TARP mod inactive.
For CCc1ccc(Oc2cc(N3CCC(C(=O)NCc4ccccc4F)CC3)ncn2)cc1 the results were GIRK2 act inactive and GluA2 TARP mod active.
CCC(=O)Nn1cnc2c(cnn2C(C)(C)C)c1=O was read as GluA2 TARP mod inactive.
`Cc1cc(CN2CCC(CNS(=O)(=O)Cc3ccccc3Cl)CC2)c(C)o1` gave GIRK2 act inactive.
`COC(=O)Cn1c(C)cn2c3c(=O)n(C)c(=O)n(C)c3nc12` gave GIRK2 act inactive and GluA2 TARP mod inactive.
For COc1ccc(NC(=O)CCCS(=O)(=O)c2ccc(C)cc2)c2ccccc12 the results were GIRK2 act inactive and GluA2 TARP mod inactive.
COc1ccc(-c2cc(C(=O)O)c3[nH]c(C)nc3n2)cc1OC was read as GIRK2 act inactive.
`COc1ccc(S(=O)(=O)N2CCCc3cc(NS(=O)(=O)c4cccc(Cl)c4)ccc32)cc1` gave GluA2 TARP mod inactive.
For COc1ccc2nc(-c3cccc(NC(=O)Nc4ccc(F)cc4)c3)cn2n1 the results were GIRK2 act inactive and GluA2 TARP mod active.
Screening CN1CCc2c(sc(NC(=O)CS(=O)(=O)c3ccccc3)c2-c2nc3ccccc3s2)C1 returned GluA2 TARP mod inactive.
O=C(Nc1ccc(Cl)c([N+](=O)[O-])c1)c1ccc(=O)n(Cc2ccccc2F)c1 was read as GIRK2 act inactive and GluA2 TARP mod inactive.
CCOC(=O)CN1N=C(c2ccccc2)Cn2c1nc1c2c(=O)n(C)c(=O)n1C was read as GluA2 TARP mod inactive.
Screening NC(=O)c1ccsc1NC(=O)C1CCN(S(=O)(=O)c2ccc(Cl)cc2)CC1 returned GIRK2 act inactive and GluA2 TARP mod active.
Screening CCCCS(=O)(=O)N1CCN(c2ccc(Nc3cccc(C)n3)nn2)CC1 returned GIRK2 act inactive and GluA2 TARP mod active.
COCc1nc2ccccc2n1CC(O)COc1ccc(Cl)c(C)c1 (configuration not stated) was read as GIRK2 act inactive and GluA2 TARP mod inactive.
COc1ccc(SCC(=O)Nc2nnc(-c3ccnn3C(C)C)o2)cc1 was read as GIRK2 act inactive and GluA2 TARP mod inactive.
For Cc1cccc(-n2ncc3c(=O)[nH]c(-n4nc(C)cc4NC(=O)C4CC4)nc32)c1 the results were GIRK2 act inactive and GluA2 TARP mod inactive.
`Cc1ccnc(Nc2ccc(NCCNC(=O)C3CCCC3)nn2)c1` gave GIRK2 act inactive.
COC(=O)COc1ccc2c(c1)O/C(=C\c1cccs1)C2=O was read as GluA2 TARP mod active.
CCN(Cc1ccccc1)C(=O)C(=O)c1c[nH]c2ccccc12 was read as GluA2 TARP mod active.
Cc1c(Cl)ccc2sc(NCCCN(C)C)nc12 was read as GIRK2 act inactive and GluA2 TARP mod inactive.
`CC(C)S(=O)(=O)c1cccc(C(=O)Nc2sccc2C#N)c1` gave GIRK2 act inactive and GluA2 TARP mod inactive.
`O=C(NCc1nc2ccccc2n1CC1CCCCC1)c1ccco1` gave GIRK2 act inactive.
For CCc1c(C)nc(SCC(=O)Nc2cc(C(F)(F)F)ccc2Cl)[nH]c1=O the results were GluA2 TARP mod active.
`COc1ccc(C(=O)Nc2cc(C3CC3)nn2-c2nc(C(C)C)cc(=O)[nH]2)cc1OC` gave GIRK2 act inactive and GluA2 TARP mod active.
For CC(C)CS(=O)(=O)NCC1(c2cccs2)CCOCC1 the results were GIRK2 act inactive and GluA2 TARP mod inactive.
`O=C(Nc1ccc2c(c1)CN(S(=O)(=O)c1ccccc1)CC2)c1ccc2nsnc2c1` gave GIRK2 act inactive and GluA2 TARP mod active.
For O=C(NCCOc1cccc(C(F)(F)F)c1)c1ccc([N+](=O)[O-])cc1 the results were GIRK2 act inactive and GluA2 TARP mod active.
Screening CN(C)c1ccc(/C=C2\SC(=S)N(c3ccc(O)cc3)C2=O)cc1 returned GluA2 TARP mod active.
`CCS(=O)(=O)N1CCC(Cn2ccnc2C)CC1` gave GIRK2 act inactive and GluA2 TARP mod inactive.
Cc1cc(C)c2c(n1)nn1c(NCCN3CCOCC3)cc(C)nc21 was read as GIRK2 act inactive and GluA2 TARP mod active.
For COc1ccc(NC(=O)CCc2csc(NS(=O)(=O)c3ccccc3)n2)cc1OC the results were GIRK2 act inactive and GluA2 TARP mod inactive.
For Cc1ccc(-c2noc(CSc3nc4cc5c(cc4c(=O)n3Cc3ccco3)OCO5)n2)cc1 the results were GIRK2 act inactive and GluA2 TARP mod inactive.
Screening CCc1ccccc1NC(=O)C(=O)NCC(c1cccn1C)N1CCN(C)CC1 (configuration not stated) returned GIRK2 act inactive and GluA2 TARP mod inactive.
Screening O=C(NCc1ccccc1Cl)C(=O)NCC1CCN(C(=O)COc2ccccc2)CC1 returned GIRK2 act inactive and GluA2 TARP mod inactive.
Cc1cccc(S(=O)(=O)Nc2ccc3c(c2)N(C(=O)C(C)(C)C)CC3)c1 was read as GIRK2 act inactive and GluA2 TARP mod inactive.
For O=C(CCc1csc(NC(=O)c2ccc(F)cc2)n1)NCC1CCCCC1 the results were GIRK2 act inactive and GluA2 TARP mod inactive.
c1ccc2c(N3CCOCC3)nnc(N3CCOCC3)c2c1 was read as GIRK2 act inactive and GluA2 TARP mod inactive.
`COc1ncccc1C(=O)Nc1onc2c1CSC2` gave GIRK2 act inactive and GluA2 TARP mod active.
Screening O=C(NCCN1CCOCC1)C(=O)c1cn(CC(=O)N2CCOCC2)c2ccccc12 returned GluA2 TARP mod inactive.
Screening CN1CCN(n2c3c(c(SCC(=O)Nc4ccc([N+](=O)[O-])cc4)nc2=O)CCC3)CC1 returned GIRK2 act inactive and GluA2 TARP mod inactive.
`COc1ccccc1-c1c(C)oc2cc(OCC=C(C)C)ccc2c1=O` gave GluA2 TARP mod active.
`Cc1c(Cl)cccc1S(=O)(=O)NCC(O)c1ccsc1` (configuration not stated) gave GIRK2 act inactive and GluA2 TARP mod inactive.
Screening Cc1ccc(CN2C(=O)N(c3ccc(C)c(Cl)c3)C3CS(=O)(=O)CC32)cc1 (configuration not stated) returned GIRK2 act inactive and GluA2 TARP mod inactive.
Screening Cc1cnc2c(c1SCC(=O)N1CCCCC1)c(=O)n(C)c(=O)n2C returned GIRK2 act inactive and GluA2 TARP mod inactive.
Screening O=C(NCC(O)Cc1ccccc1)Nc1cccc(C(F)(F)F)c1 (configuration not stated) returned GIRK2 act inactive and GluA2 TARP mod active.
O=c1oc2cc(OC/C=C/c3ccccc3)ccc2cc1-c1ccccn1 was read as GIRK2 act inactive and GluA2 TARP mod inactive.
For Cc1ccc(-n2c(-c3ccccc3)cn3c4c(=O)n(CCN5CCOCC5)c(=O)n(C)c4nc23)cc1 the results were GluA2 TARP mod inactive.
